CYP2C9 activ – human CYP2C9 activators, primary screen, biochemical, luminescence. activation factor at 5 µM. hit rate 1.4% among 96,000. recombinant CYP2C9, luciferin-H conversion; stronger effect = higher value; factor 1 = untreated enzyme, 0 = blocked. Cytochrome P450 2C9 (Homo sapiens), P11712;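 active means activation factor of 2 or more for CYP2C9 at a 5 µM dose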
CYP2C9 inhib – blockers of cytochrome P450 2C9 activity – biochemical, luminescence, ADME assay, primary screen | AID 777, 2007 | CYP2C9 Supersomes, luciferin-H conversion | P11712 | inhibition, % at 5 µM | hit rate 20% among 96,000;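 active means blocking of liver enzyme CYP2C9 beyond about 50% at 5 µM, limit read from the data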
CYP2C19 activ – human CYP2C19 activators, primary screen, biochemical, luminescence; activation factor at 5 µM; recombinant CYP2C19, luciferin-H EGE luminescence; stronger effect = higher value; 0 = fully inhibited enzyme, 1 = untreated enzyme; Cytochrome P450 2C19 (Homo sapiens), P33261; AID 1025, 2008; 96,000 tested, under 10 active;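 active means activation factor of at least 2 at 5 µM in the primary screen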
Target sequence (P33261 whole entry, looked up): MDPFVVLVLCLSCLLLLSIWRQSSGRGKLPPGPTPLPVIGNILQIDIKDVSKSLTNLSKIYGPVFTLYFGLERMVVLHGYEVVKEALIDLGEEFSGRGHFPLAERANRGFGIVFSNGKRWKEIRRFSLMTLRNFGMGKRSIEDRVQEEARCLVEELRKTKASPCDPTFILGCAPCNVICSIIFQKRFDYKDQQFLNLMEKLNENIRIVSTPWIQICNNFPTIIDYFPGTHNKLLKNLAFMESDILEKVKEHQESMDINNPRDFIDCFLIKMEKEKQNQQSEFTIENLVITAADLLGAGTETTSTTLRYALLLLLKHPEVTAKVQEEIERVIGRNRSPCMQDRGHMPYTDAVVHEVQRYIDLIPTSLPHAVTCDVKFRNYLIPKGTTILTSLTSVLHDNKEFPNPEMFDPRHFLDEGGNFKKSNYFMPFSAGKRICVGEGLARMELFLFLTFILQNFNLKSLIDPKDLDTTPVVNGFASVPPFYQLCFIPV
PLAP activator – PLAP enzyme activators, biochemical, luminescence, HTS; Alkaline phosphatase, placental type (Homo sapiens), P05187; purified PLAP enzyme, luminescent substrate read-out; stronger effect = higher value; activation fold at 20 µM; hit rate 1.2% among 96,000; AID 696, 2007; in the data active means activation fold above about 2
CYP2C19 inh – blockers of cytochrome P450 2C19 activity – biochemical, luminescence, ADME assay, primary screen; P33261; AID 778, 2007; hit rate 21% among 96,000; CYP2C19 Supersomes, luciferin-H EGE luminescence, 30 min; inhibition, % at 5 µM;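 active means CYP2C19 inhibition above a set limit at 5 µM in the primary screen, cut at about 50% in these data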
Numbers stand for hits; 0 = inactive; ! = not confirmed by another sample. Shown are actives, neighbours in structure and some others; about 31% of the full set was active somewhere.

SMILES	CYP2C9 activ	CYP2C9 inhib	CYP2C19 activ	PLAP activator	CYP2C19 inh
COc1ccc(S(=O)(=O)N2C3CCC2CC(NC(=O)NC2CCCCC2)C3)cc1 (stereo not given)	0	0	0	0	0
CCOc1ccc(-n2c(Cc3cc(=O)[nH]c(=O)[nH]3)nnc2SC(C)C(=O)OC)cc1 (stereo not given)	0	0	0	0	0
O=C(C1CC1)N1CCc2cc(Br)cc(S(=O)(=O)N3CCCCCC3)c21	0	0	0	0	90
O=C(COc1ccc(S(=O)(=O)NC2CCCCC2)cc1)N1CCN(c2ccc(F)cc2)CC1	0	0	0	0	0
O=C(COc1ccc(Cl)cc1)NCCCn1ccnc1	0	90	0	0	99
CCn1c(-c2ccccc2Cl)nn(CC(=O)Nc2ccc(OC)cc2)c1=S	0	60	0	0	56
Cc1ccc(C(=O)NC(=S)Nc2ccc(S(=O)(=O)N3CCN(C)CC3)cc2)cc1	0	0	0	0	0
CCc1cc2c(NCCO)ncnc2s1	0	0	0	0	0
Cc1ccccc1NC1=C(Cl)C(=O)OC1OC(C)C (stereo not given)	0	0	0	0	96
COc1cccc(-c2nc(NCCN3CCOCC3)c3ccccc3n2)c1O	0	56	0	0	0
COc1ccc(CCN2C(=S)NC3CC2(C)Oc2ccc([N+](=O)[O-])cc23)cc1OC (stereo not given)	0	72	0	0	0
CCOC(=O)N1CCN(CCC(=O)Nc2cccc(Br)c2)CC1	0	58!	0	0	65!
COc1ccc(/C=N/NC(=O)C(=O)N2CCN(c3ccccc3OC)CC2)cc1	0	0	0	0	0
C=C(C)CSc1nc2ncccc2[nH]1	0	0	0	0	0
CC(=O)c1ccc(NC(=O)Nc2cccc(Cl)c2)cc1	0	0	0	0	0
NCCCCCNC(=O)/C=N\O	0	0	0	0	0
O=C(CN1CCCN(S(=O)(=O)c2ccc(Br)s2)CC1)Nc1ccc(Cl)cc1	0	0	0	0	88
COc1cccc(C2/C(=C(/O)c3ccccc3)C(=O)C(=O)N2CCCC(=O)O)c1 (stereo not given)	0	0	0	0	0
CC(C)(C)NC(=O)COc1ccc(CNCc2cccs2)cc1	0	0	0	0	0
Cc1ccsc1C(=O)Nc1cc(C(C)(C)C)nn1-c1ccccc1	0	0	0	0	0
CCn1nccc1C(=O)Nc1ccc(Cl)cc1Cl	0	0	0	0	63
Cc1nc(COC(=O)c2ccc(S(=O)(=O)N3CCCC3)cc2)cs1	0	90	0	0	0
COc1ccc(C(=O)CN2C(=O)NC(C)(c3ccccc3)C2=O)cc1OC (stereo not given)	0	0	0	0	0
O=C(c1cn(-c2ccccc2)nc1-c1cccs1)N1CCN(c2ccccn2)CC1	0	99.6	0	0	95.5
CCN(CC)c1ccc(NC(=O)CN2C(=O)CSc3ncccc32)c(C)c1	0	0	0	0	0
SMILES	CYP2C9 activ	CYP2C9 inhib	CYP2C19 activ	PLAP activator	CYP2C19 inh
O=C(NNC1=C(C(=O)C(F)(F)F)CCC1)c1cccc(Cl)c1	0	91.1	0	2	0
COc1ccc(OC)c(S(=O)(=O)Nc2ccc(CC(=O)O)cc2)c1	0	0	0	0	0
C#CCSc1nnc(-c2cc3c(C(F)(F)F)nn(C)c3s2)n1C	0	0	0	0	0
COc1ccc(S(=O)(=O)N(CC(=O)NCc2ccco2)C2CCCCC2)cc1OC	0	0	0	0	86
COc1ccc(/C=C/C(=O)c2ccc(Cl)s2)cc1O	0	58.7	0	0	53.9
COCCn1c(SCC(=O)Nc2cccc(C(=O)OC)c2)nc2ccccc2c1=O	0	56	0	0	0
COc1ccc(/C=C2\N=C(SC)N(C)C2=O)cc1	0	0	0	0	52.1
CCOC(=O)N1CCC(NC(=O)Cn2nc(Cc3ccncc3)c3ccccc3c2=O)CC1	0	77	0	0	55
O=C(CN1CCCCC1)Nc1ccccc1NC(=O)CN1CCCCC1	0	0	0	0	0
CCOC(=O)/C(=N\Nc1cccc(C(F)(F)F)c1)N(CCOC)CCOC	0	89	0	0	99
O=C(COc1ccccc1O)Nc1ccccc1Cl	0	0	0	0	0
NC(=O)NC(c1ccccc1)c1cccc2ccccc12 (stereo not given)	0	0	0	0	72
O=C(c1ccc2c(c1)N(Cc1ccccc1)C(=O)c1ccccc1S2)N1CCCC1	0	0	0	0	63
COCCSc1ccccc1C(=O)Nc1ccc2c(c1)OCCO2	0	0	0	0	0
Cc1ccc(NC(=O)CCc2c(C)nc3ncnn3c2C)cc1	0	0	0	0	0
O=C(CC(c1ccccc1)c1ccccc1)OCn1nnc2ccccc2c1=O	0	94.7	0	0	84.8
CCN1CCN(CCNC(=O)CCCCCn2c(=O)[nH]c3cc(C(=O)OC)ccc3c2=O)CC1	0	53	0	0	0
COc1ccc(N2CC(O)=C(c3nc4ccccc4s3)C2=N)c(OC)c1	0	0	0	0	55
Cn1cc(C(=O)NCN2CCCCC2)c2ccccc21	0	0	0	0	0
CCOC(=O)Cn1cc(C(=O)OC)c2ccccc21	0	0	0	0	54
CCN1CCN(C(=O)CN(c2ccccc2C)S(C)(=O)=O)CC1	0	0	0	0	0
CCNS(=O)(=O)c1ccc(NC(=O)c2cccnc2)cc1	0	78	0	0	0
COc1ccc(OC)c(NC(=O)CSc2nnnn2-c2ccc3c(c2)OCO3)c1	0	0	0	0	0
O=C(CNS(=O)(=O)c1cccs1)N1CCN(c2ccccn2)CC1	0	0	0	0	0
C(=C\c1cccc2ccccc12)/c1nnc(-c2cccs2)o1	0	0	0	0	0
SMILES	CYP2C9 activ	CYP2C9 inhib	CYP2C19 activ	PLAP activator	CYP2C19 inh
CN(C)/C=C(/C(=O)c1ccc(Cl)cc1Cl)S(=O)(=O)c1ccccc1	0	62.8	0	0	0
CCOC(=O)C1CCCN(c2c(N3CCN(c4ccccn4)CC3)c(=O)c2=O)C1 (stereo not given)	0	0	0	0	0
Cc1ccccc1N1C(S)=C(C#N)C(=O)NC1c1cccs1 (stereo not given)	0	0	0	0	0
COc1ccc(C(C[N+](=O)[O-])c2c(-c3ccccc3)cc3ccccn23)cc1 (stereo not given)	0	74	0	0	75
CCn1cc(C(=O)OCC(=O)Nc2cc(S(=O)(=O)N(C)C)ccc2C)c(=O)c2ccc(C)nc21	0	0	0	0	0
O=C(c1ccc(S(=O)(=O)N2CCOCC2)cc1)N1CCCc2ccccc21	0	0	0	0	56
O=S(=O)(c1ccc(F)cc1)n1ccc(-c2cccc(OCc3c(F)cccc3Cl)c2)n1	0	88	0	0	0
C=C(C)c1cccc(C(C)(C)NC(=O)N2CC(C)OC(C)C2)c1 (stereo not given)	0	0	0	0	69
CCOc1cc2c3c(c1)C1(Nc4ccccc4S1)C(=O)N3C(C)(C)CC2C (stereo not given)	0	100	0	0	88
